Source: PubChem
Tgondii IFNg – T. gondii growth inhibition under IFN-gamma | Toxoplasma gondii growth in IFN-gamma-treated host cells; stronger effect = lower value | activity change, negative = inhibition, % (concentration not given with the values) | actives 3.8% (n = 69,000) | AID 1259416; in the data active = activity change below about -70%, passing the limit was not always enough;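 also: host cells are HeLa cells infected with Toxoplasma gondii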
An asterisk follows results filed as active; i = inactive; ! = not active in a repeat. The sample as a whole holds a higher share of hits than the screen did.

SMILES	Tgondii IFNg
O=C(c1ccco1)N1CC2CC(C1)CN(C(=O)C1CCOC1)C2 (centres undefined)	-4
O=C(c1nc(-c2cccc(F)c2)n2c1CCCCC2)N1CCN(c2ccccc2)CC1	-12
O=C(O)c1ccccc1Nc1cccc(C(F)(F)F)c1	-73*!
CC(=O)CC1N(C2CCCCCC2)C(=O)C2N(C3CCCCCC3)C(=O)C3CC(=O)OC312 (centres undefined)	73
Cc1ccc2c(C)c(C(=O)N3CCC4(CN(C)C(=O)O4)C3)oc2c1 (centres undefined)	4
c1ccc(C2CCCN2Cc2cccc3nonc23)nc1 (centres undefined)	6
CCc1nc2cc(NC(=O)COc3ccccc3-c3nc(C)no3)ccc2n1CC	-74*
CCN(CC)CCOC(=O)c1ccc(N)cc1	12
O=C(c1ccco1)N1CCC2(CCOCC2COc2cnccn2)CC1 (centres undefined)	2
Cc1ccc2c(c1C)-n1cccc1C1(CCN(C(=O)COc3ccc(F)cc3)CC1)N2	28
CCC1=N[C@@]2(CC[C@H]3CN(CC4CC4)C[C@H]32)C(=O)N1	25
CN1C(=O)c2cc(NC(=O)Cc3cccs3)ccc2OC[C@@H]2O[C@H](CC(=O)NCC3CCCCC3)CC[C@@H]21	-78*
Cc1ccc(C(=O)Nc2ccc(-c3nc(Cn4nc(C)cc4C)c(C)o3)cc2)c(C)c1	115
Cc1sc2ncnc(Oc3ccc(OCc4ccccc4)cc3)c2c1C	-101*
CCc1nccc(-c2c(-c3ccccc3)ncn2CC2(CO)CCOCC2)n1	-83*
CCn1c(C)nc2cc(NC(=O)CCc3c(C)nn(-c4ccccc4)c3C)ccc21	-7
c1csc(-c2cnc(N3CCCC3)nc2-c2nccs2)c1	-8
COCCN1C[C@@H](C(=O)NCCc2cccs2)C[C@@H]2OCC[C@@H]21	-3
COc1ccc(C)cc1NC(=O)Nc1ccc(-c2nc(-c3cccc(Br)c3)co2)cc1	-50
COc1c(C)cc(-c2csc(C(N)=O)c2)cc1C	-72*
CCOc1ccc(CNc2ncn[nH]2)cc1	20
Cc1cccc(C(=O)N2CCO[C@@H]3[C@H]2CC[C@H]3OCc2cccnc2)n1	-18
CCN1C(=O)CCc2cc(NS(=O)(=O)c3cc(F)ccc3F)ccc21	53
COc1ccc(C2CC(=O)c3cnn(-c4nc5ccccc5s4)c3C2)cc1 (centres undefined)	62
C[C@H](CO)N1C[C@H](C)[C@@H](CN(C)C(=O)[C@H](Cc2ccccc2)N(C)C)OCc2ccccc2-c2c(n(C)c3ccccc23)C1=O	33
SMILES	Tgondii IFNg
CN(C)C(=O)N1CCN(C)C(c2nnc3ccc(C(=O)Nc4cccc(F)c4)cn23)C1 (centres undefined)	-42
CC(C)c1ccc(S(=O)(=O)N2CCC3(CC2)NCCN=C3NC2CCCCC2)cc1	-13
CCC1C=CCN1C(=O)c1ccc(-n2cnnc2)cc1 (centres undefined)	3
O=c1[nH]c2ccccc2c(O)c1C1=NS(=O)(=O)c2ccccc2N1	-4
Cc1cc(C)c(-c2cnc(-n3cnnc3)c(C)c2)c(C)c1	-78*
COc1ccc(-n2c(Cc3ccccc3)nnc2SCC(=O)c2ccccc2)cc1	-47
Cn1cc(C(CNC(=O)Nc2ccccc2Cl)c2cccnc2)c2ccccc21 (centres undefined)	i
CCCc1cnc(-c2cccc3[nH]ccc23)nc1	159
c1csc(-c2[nH]ncc2-c2ccnc(N3CCOCC3)n2)c1	-106*
COCC(=O)N1CCc2c([nH]c3ccccc23)C1c1ccc(C)cc1 (centres undefined)	272
Fc1ccc(-c2nnc(-c3nc(NCc4ccco4)c4ccccc4n3)o2)cc1	-86*
O=S(=O)(c1ccc(Cl)cc1)N1CCc2nc(-c3ccccc3)sc2C1	19
Cc1nn(CC(=O)NCc2cc(F)cc(F)c2)c(=O)c2nc(-c3ccccc3)sc12	90
COc1ccc2cc1Oc1ccc(cc1)C[C@H]1c3c(cc4c(c3Oc3cc5c(cc3OC)CCN(C)[C@@H]5C2)OCO4)CCN1C	-5
COc1ccc(-c2ccc(N)nc2)c2ccc(C)nc12	-1
Cc1ccc(NC(=O)N(Cc2ccco2)Cc2cc3cc4c(cc3[nH]c2=O)OCCO4)cc1	-5
Cc1ccc(-c2ccc([C@@H]3[C@@H]4CN(Cc5ccccc5F)C[C@H]3N4)cc2)cc1	-73*
Cc1[nH]n2c(=O)c3c(nc2c1-c1cccs1)CCC3	-11
FC(F)(F)CCc1ccnc(NCC2COc3ccccc3O2)n1 (centres undefined)	-9
CC(C)N=c1cc2n(-c3ccc(Cl)cc3)c3ccccc3nc-2cc1Nc1ccc(Cl)cc1	-71*!
O=C(COc1ccc(F)cc1)OCCN1CCOCC1	13
Cc1ccccc1-c1ccc([C@@H]2[C@@H](CO)N3CCCCN(S(=O)(=O)Cc4ccccc4)C[C@H]23)cc1	-60
CC1=NCCN1S(=O)(=O)c1c(C(C)C)cc(C(C)C)cc1C(C)C	16
Cc1cccc2cc(C#N)c(SCC(=O)N3CCCc4ccccc43)nc12	-38
CCCCOc1ccc(C(=O)NCCc2csc(-c3cccc(F)c3)n2)cc1	-81*
SMILES	Tgondii IFNg
CN(C)C(=O)[C@@H]1C[C@H]2CCN(Cc3cnn(C)c3)C[C@H]2O1	61
Fc1ccc(C2Oc3ccc(Cl)cc3C3=C2C(c2ccccc2)n2ncnc2N3)cc1 (centres undefined)	-23
COc1ccc(S(=O)(=O)N2CCc3nc(-c4ccc(C)cc4)sc3C2)cc1	-45
COc1ccc2c(O[C@H]3CC4C(=O)N(C)CCCC/C=C\[C@@H]5C[C@@]5(C(=O)NS(=O)(=O)C5CC5)NC(=O)[C@@H]4C3)cc(-c3nc(C(C)C)cs3)nc2c1C (some centres undefined)	-74*
CCOc1cccc(C2c3[nH]c4ccccc4c3CCN2C(=O)Cc2cccs2)c1 (centres undefined)	i
O=C(CCc1ccccc1)Nc1cccc2c1CCCC2	-1
O=C(Nc1ccnn1C1CCN(c2cnccn2)CC1)c1ccccc1Cl	-21
Cc1ccc(NC(=O)N2CC(C(=O)N3CCOCC3)C3(CCOCC3)C2)cc1 (centres undefined)	11
CCS(=O)(=O)N1CCN(c2ccc(Nc3ncc(C(N)=O)c(NC4CC4)n3)cc2)CC1	-65
O=C(c1ccco1)N1CCC2O[C@H](COCC3CCOCC3)CCC21 (some centres undefined)	0
C=CCN(CC=C)C(=O)Nc1ccc2nsnc2c1	-81*
Cc1ccc(-c2nc(C)c(CCNC(=O)C(=O)Nc3cccc(F)c3)s2)cc1	17
Cc1cccc(Nc2ncnc3ccccc23)c1	-51
CCCNC(=O)c1ccc2onc(-c3csc(-c4cccnc4)n3)c2c1	-19
CN(C)CCC1(c2ccc(Cl)cc2)Cc2ccccc2C(=O)O1 (centres undefined)	14
Cc1ccc(Nc2nc(N)nc(CN3CCc4ccccc4C3)n2)cc1	-99*
CCN(CC)CCNC(=O)c1ccccc1I	12
Clc1ccc(Sc2nc3ccccc3nc2Sc2ccc(Cl)cc2)cc1	17
COc1ccc(CCNC(=O)C2CCCN2S(=O)(=O)c2ccc(C)cc2)cc1 (centres undefined)	-8
CC(C)c1ccc(S(=O)(=O)c2cnc(N3CCC(C(N)=O)(N4CCCCC4)CC3)nc2N)cc1	27
COC(=O)c1cnc(SCC(=O)Nc2cccc(Cl)c2)n1C	34
CCOC(=O)c1cc(C)nc2c1c(=O)n(Cc1nc(-c3ccc(OC(C)C)cc3)oc1C)c(=O)n2C	-81*
